Laboratory results taken from PubChem BioAssay.
Active and inactive are the calls of the source.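 Rule for the calls, unless noted: active = inhibition of the reporter signal at or above 50%; inactive = inhibition below 50%.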

Legend:
[1] = inhibitors of TNFa-induced NFkB p65 translocation, primary screen, imaging, HUVEC, MLSMR starter and 10KST1 sets (AID 438;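 active = inhibition above 20% together with a positive visual image hit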;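 note: compound added about 3h40 before a 20 min TNFalpha stimulation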;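 for inhibition: signal is the nuclear over cytoplasmic p65 intensity ratio per well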); conditions: HUVEC TNFa-induced p65 nuclear translocation; cell count: measured here: nuclei count (cytotoxicity indicator), at 2.08 µM; inhibition: at 2 µM, stronger effect = higher value, 0% TNFa-plus-vehicle, 100% no-TNFa wells
[2] = inhibitors of mutant huntingtin aggregation, primary screen, imaging, exon1htt(103Q)mCFP cells, high-content imaging (AID 483;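 active = visual image review flags a hit and inhibition of aggregation exceeds 20%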;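 note: compound exposure lasted 3 days before fixation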;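 for nuclei count: percent of the per-plate median nuclei count of sample wells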); conditions: exon1htt(103Q)mCFP cell line, aggregate imaging, at 2 µM; inhibition of aggregation: stronger effect = higher value; nuclei count: measured here: cell count, toxicity
[3] = inhibitors of E-selectin induction by TNFa, primary screen, imaging, HUVEC, immunofluorescence, MLSMR starter and 10KST1 sets (AID 487;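 active = visually confirmed hit in the image check and inhibition above 20%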;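 for inhibition: signal is fraction of cell area covered by stained E-selectin grains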;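 for nuclei count: 100% = median nuclei count of all wells on the same plate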); conditions: HUVEC TNFalpha-induced E-selectin immunofluorescence imaging, at 2 µM; inhibition: stronger effect = higher value; nuclei count: measured here: cell number, toxicity
[4] = target: Voltage-gated potassium channel subunit beta-2 (Rattus norvegicus) (UniProt P62483); test: KvBeta enzyme negative modulators, primary screen, biochemical, NADPH fluorescence (AID 622;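 active = fluorescence slope higher than the sample average by over 3 SD, cut at about -0.22 in these data, passing the limit was not always enough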;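 note: slope of raw intensity against log time taken from 70 to 1610 s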); conditions: recombinant KvBeta, 4-cyanobenzaldehyde reduction, at 10 µM, stronger effect = higher value
[5] = target: Voltage-gated potassium channel subunit beta-2 (Rattus norvegicus) (UniProt P62483); test: KvBeta positive modulators, primary screen, biochemical, NADPH fluorescence (AID 623;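 active = NADPH fluorescence slope more negative than the mean of all samples by about 3 SD, 99.7% confidence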;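 note: fluorescence intensity change per second fitted from 20 to 320 s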); conditions: Recombinant KvBeta, NADPH fluorescence decrease slope, 10 min; at 10 µM; stronger effect = lower value
[6] = target: Alpha-2C adrenergic receptor (Homo sapiens) (UniProt P18825); test: modulators of alpha2C/GIRK thallium flux, primary screen, cell-based, HEK293 alpha2C/GIRK1/2 (AID 624;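 active = fluorescence slope after compound addition differing from the mean of all screened samples at 99.7% confidence, in either direction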;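 note: slope of fluorescence ratio to pre-addition baseline per second over 15 to 24 s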); conditions: thallium flux BTC fluorescence, at 10 µM, actives lie on both sides
[7] = inhibitors of Sendai virus-induced IRF3 signaling, primary screen, TLR/RLR signaling modifier project, cell-based, Sendai virus stimulus, luciferase, 10K MLSCN set (AID 602276;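 active = inhibition at or above 50% at 10 µM; inactive = inhibition below 50%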;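 note: firefly luciferase from ISG56 promoter only with Renilla not read in this screen; 0% = Sendai virus plus DMSO and 100% = medium plus DMSO without virus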); conditions: HEK293 RL24 IRF3 luciferase reporter, at 10 µM, stronger effect = higher value
[8] = inhibitors of poly I:C-induced TLR3 signaling, primary screen, cell-based, poly I:C stimulus, luciferase, 10K MLSCN set (AID 602277); conditions: HEK293-TLR3 RL24 IRF3 luciferase reporter, at 10 µM, stronger effect = higher value

Chain of Alpha-2C adrenergic receptor (Homo sapiens) (P18825 whole entry, looked up): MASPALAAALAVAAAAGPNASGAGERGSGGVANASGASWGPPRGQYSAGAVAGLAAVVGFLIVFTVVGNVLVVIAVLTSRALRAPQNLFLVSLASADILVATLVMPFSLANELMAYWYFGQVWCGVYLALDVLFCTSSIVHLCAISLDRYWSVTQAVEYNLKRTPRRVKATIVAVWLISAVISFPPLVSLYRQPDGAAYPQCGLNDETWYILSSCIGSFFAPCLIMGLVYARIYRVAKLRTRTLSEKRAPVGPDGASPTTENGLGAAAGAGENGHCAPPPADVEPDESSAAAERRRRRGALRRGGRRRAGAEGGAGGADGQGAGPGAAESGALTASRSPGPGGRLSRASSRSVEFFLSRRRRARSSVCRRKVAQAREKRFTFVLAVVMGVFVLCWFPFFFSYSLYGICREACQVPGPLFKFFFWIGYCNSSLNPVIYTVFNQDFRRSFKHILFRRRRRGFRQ
Chain of Voltage-gated potassium channel subunit beta-2 (Rattus norvegicus) (P62483 whole entry, looked up): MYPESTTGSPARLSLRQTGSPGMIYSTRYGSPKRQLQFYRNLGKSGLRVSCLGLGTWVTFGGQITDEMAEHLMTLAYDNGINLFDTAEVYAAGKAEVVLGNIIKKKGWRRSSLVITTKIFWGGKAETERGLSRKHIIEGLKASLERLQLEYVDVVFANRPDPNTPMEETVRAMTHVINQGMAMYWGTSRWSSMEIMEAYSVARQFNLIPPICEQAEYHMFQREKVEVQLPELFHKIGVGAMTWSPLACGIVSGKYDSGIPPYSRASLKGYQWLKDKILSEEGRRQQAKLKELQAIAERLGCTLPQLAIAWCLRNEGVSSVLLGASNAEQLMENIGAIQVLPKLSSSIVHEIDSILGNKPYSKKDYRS

| Compound | cell count [1] | inhibition [1] | inhibition of aggregation [2] | nuclei count [2] | inhibition [3] | nuclei count [3] | fluorescence slope [4] | NADPH fluorescence slope [5] | slope [6] | inhibition [7] | inhibition [8] |
| --- | --- | --- | --- | --- | --- | --- | --- | --- | --- | --- | --- |
| CCOCCCn1c(=NC(C)=O)c(C(=O)OCC)cc2c(=O)n3ccccc3nc21 | 473 | -3.3% (inactive) | 2.4% (inactive) | 108% | -119% (inactive) | 129% | -0.114 (inactive) | -3.8e-05 (inactive) | 0.00394 (inactive) | -7.28% (inactive) | -15% (inactive) |
| CCn1c(SCC(=O)Nc2cccc(C)c2)nc2c(c1=O)SC(C)C2 (stereo not drawn) | 576 | -3.4% (inactive) | 40.7% (inactive) | 85.6% | -11.7% (inactive) | 86% | -0.537 (inactive) | -4.6e-05 (inactive) | 0.00615 (inactive) | 12.1% (inactive) | 25.9% (inactive) |
| CCOC(=O)CN(C(=O)CSc1nnc(-c2ccncc2)n1CCCN(C)C)c1ccccc1 | 570 | -11.3% (inactive) | 12.2% (inactive) | 89.1% | -14.2% (inactive) | 92.8% | -0.615 (inactive) | -1.7e-05 (inactive) | 0.00606 (inactive) | 14.2% (inactive) | 30.4% (inactive) |
| Nc1c(C(=O)NCCN2CCOCC2)c2nc3ccccc3nc2n1-c1ccc2c(c1)OCO2 | 337 | -8.4% (inactive) | -2.4% (inactive) | 96.7% | -53.1% (inactive) | 74% | -0.348 (inactive) | -6.2e-05 (inactive) | 0.00388 (inactive) | 11.3% (inactive) | 16.5% (inactive) |
| CC(=O)c1cccc(NS(=O)(=O)c2ccc3c(c2)oc(=O)n3C)c1 | 299 | -9% (inactive) | 0.5% (inactive) | 119% | -52% (inactive) | 117% | -0.437 (inactive) | -2.3e-05 (inactive) | 0.00511 (inactive) | 6.35% (inactive) | 2.39% (inactive) |
| O=C(C1CCCN(S(=O)(=O)c2cccnc2)C1)N1CCN(c2ccccn2)CC1 (stereo not drawn) | 671 | -0.3% (inactive) | -27.9% (inactive) | 108% | -1.7% (inactive) | 108% | -0.581 (inactive) | -1.6e-05 (inactive) | 0.00648 (inactive) | 5.38% (inactive) | 14% (inactive) |
| CCN1C(=O)C(C(=O)Nc2ccc(OC)cc2)C2CC1(C)Oc1ccccc12 (stereo not drawn) | 489 | 4.3% (inactive) | -2% (inactive) | 104% | -4.8% (inactive) | 102% | -0.305 (inactive) | -5.8e-05 (inactive) | 0.0052 (inactive) | -34.3% (inactive) | -51.5% (inactive) |
| CSc1cccc(NS(=O)(=O)c2ccccc2)c1 | 420 | -1.4% (inactive) | -3.4% (inactive) | 99.5% | -38% (inactive) | 106% | -0.283 (inactive) | -2.2e-05 (inactive) | 0.00527 (inactive) | 9.48% (inactive) | 27.9% (inactive) |
| FC(F)(F)c1cccc(N2CCN(c3nnnn3-c3ccccc3)CC2)c1 | 394 | -3.8% (inactive) | -1.6% (inactive) | 96.2% | -98.2% (inactive) | 112% | -0.647 (inactive) | 1.2e-05 (inactive) | 0.00945 (inactive) | 10.2% (inactive) | 2.35% (inactive) |
| COC(=O)c1sc(N2C(=O)C(O)=C(C(=O)c3ccc(C)o3)C2c2ccc(F)cc2)nc1C (stereo not drawn) | 325 | 3% (inactive) | 10.4% (inactive) | 96.6% | 35.1% (inactive) | 109% | -0.419 (inactive) | -5.6e-05 (inactive) | 0.0054 (inactive) | 18.3% (inactive) | 4.43% (inactive) |
| CCN1C(=O)c2cccc3c(NC(=O)c4ccc5c(c4)OCCO5)ccc1c23 | 563 | 0.5% (inactive) | 4.6% (inactive) | 87.1% | 18% (inactive) | 90.9% | -0.48 (inactive) | -5.7e-06 (inactive) | -0.00194 (inactive) | 7.48% (inactive) | 17% (inactive) |
| O=C(Nc1ccncc1)C1c2ccccc2Oc2ccccc21 | 722 | 2.8% (inactive) | 1.3% (inactive) | 90.9% | 19.9% (inactive) | 102% | -0.201 (inactive) | -1e-05 (inactive) | 0.0059 (inactive) | 12.2% (inactive) | 17.7% (inactive) |
| Cc1cc(N2CCC3(CC2)OCCO3)n2nc(C)c(-c3ccc(Cl)cc3)c2n1 | 495 | -19.7% (inactive) | -48.2% (inactive) | 61.2% | -11.4% (inactive) | 94.7% | -0.544 (inactive) | 7.5e-07 (inactive) | 0.00741 (inactive) | 12.3% (inactive) | 12.1% (inactive) |
| CCOC(=O)CC(=O)Nc1c(C)cc(C)cc1C | 270 | 7.5% (inactive) | 12.8% (inactive) | 87.4% | 6.5% (inactive) | 105% | -0.416 (inactive) | 6.4e-05 (inactive) | 0.00527 (inactive) | -9.54% (inactive) | 2.4% (inactive) |
| O=C(NCCOC(=O)C1COc2ccccc2O1)C1COc2ccccc2O1 (stereo not drawn) | 357 | -2.1% (inactive) | -2% (inactive) | 106% | -99.1% (inactive) | 128% | -0.48 (inactive) | -3.8e-05 (inactive) | 0.00608 (inactive) | -2.25% (inactive) | 19.3% (inactive) |
| CCOC(=O)c1cccc(NC(=O)CSc2nnc(-c3cccnc3)n2C)c1 | 505 | -0.3% (inactive) | 8.9% (inactive) | 97.6% | -100% (inactive) | 134% | -0.285 (inactive) | -5.6e-05 (inactive) | 0.00612 (inactive) | 8.88% (inactive) | 10.4% (inactive) |
| O=C(CSc1nnnn1C1CCCCC1)N1CCc2ccccc21 | 348 | 0.8% (inactive) | -13.7% (inactive) | 101% | 1.9% (inactive) | 120% | -0.566 (inactive) | -4e-05 (inactive) | 0.00388 (inactive) | 9.99% (inactive) | -10% (inactive) |
| O=S(=O)(c1ccc2ccccc2c1)N1CCCCC1 | 424 | 2.6% (inactive) | 7% (inactive) | 104% | 20.8% (inactive) | 104% | -0.413 (inactive) | -2.4e-06 (inactive) | 0.00701 (inactive) | 13.9% (inactive) | 33.1% (inactive) |
| CCc1c(C(=O)N2CCOCC2)csc1C | 295 | -3.7% (inactive) | -15% (inactive) | 104% | -4.5% (inactive) | 104% | -0.409 (inactive) | -7.3e-05 (inactive) | 0.00413 (inactive) | -0.247% (inactive) | -13.5% (inactive) |
| Cn1c(=O)c2c(nc(SCCOc3ccc4ccc(=O)oc4c3)n2C)n(C)c1=O | 581 | 3.3% (inactive) | 7.2% (inactive) | 107% | -34.8% (inactive) | 95.1% | -0.53 (inactive) | -3.8e-05 (inactive) | 0.00534 (inactive) | 5.44% (inactive) | 23.8% (inactive) |
| CSC1=NCCN1C(=O)c1ccc(S(=O)(=O)N2CCCC2)cc1 | 611 | 0.8% (inactive) | 9.6% (inactive) | 107% | -7.2% (inactive) | 105% | -0.592 (inactive) | -1.6e-05 (inactive) | 0.00671 (inactive) | 11.2% (inactive) | 33.2% (inactive) |
| O=C(Nc1ccccc1C(=O)N1CCOCC1)C1COc2ccccc2O1 (stereo not drawn) | 355 | 3.3% (inactive) | -5.7% (inactive) | 105% | -70.1% (inactive) | 123% | -0.437 (inactive) | -1.5e-05 (inactive) | 0.00506 (inactive) | 6.31% (inactive) | 11.6% (inactive) |
| Cc1ccc(CCNC(=O)C2CCCN(S(=O)(=O)c3cnc[nH]3)C2)cc1 (stereo not drawn) | 603 | -0.2% (inactive) | -6.4% (inactive) | 99.1% | -89.2% (inactive) | 135% | -0.577 (inactive) | -1.4e-06 (inactive) | 0.00614 (inactive) | 1.87% (inactive) | 18% (inactive) |
| CC(C)Cn1c(-c2ccc(F)cc2)n[nH]c1=S | 390 | 2.6% (inactive) | -11.3% (inactive) | 106% | -69.3% (inactive) | 118% | -0.395 (inactive) | -3.7e-05 (inactive) | 0.0039 (inactive) | 9.62% (inactive) | 12.7% (inactive) |
| CCOC(=O)c1cnc(SC2CC(=O)N(c3ccc(OC)c(OC)c3)C2=O)nc1N (stereo not drawn) | 811 | -3.6% (inactive) | -0.6% (inactive) | 95.4% | -110% (inactive) | 135% | -0.531 (inactive) | 1.4e-05 (inactive) | 0.00718 (inactive) | -6.56% (inactive) | -2.72% (inactive) |
| CCOc1ccc(-c2nc(C#N)c(NCc3ccc4c(c3)OCO4)o2)cc1 | 801 | 1.8% (inactive) | -13.1% (inactive) | 93.8% | -56.3% (inactive) | 120% | -0.581 (inactive) | -4.4e-05 (inactive) | 0.00619 (inactive) | -4.94% (inactive) | -18.3% (inactive) |
| Cc1ccc(S(=O)(=O)Nc2nc3ccccc3nc2NCc2ccco2)cc1 | 686 | 7.1% (inactive) | -2% (inactive) | 103% | -39.6% (inactive) | 110% | -0.376 (inactive) | 6.7e-06 (inactive) | 0.00699 (inactive) | -21.6% (inactive) | -121% (inactive) |
| CC1CN(c2ccc(Oc3ccccc3)cc2)c2nc3c(c(=O)n(CC(N)=O)c(=O)n3C)n2C1 (stereo not drawn) | 706 | -12.4% (inactive) | 4.2% (inactive) | 106% | -15.8% (inactive) | 93.4% | -0.546 (inactive) | -6.5e-05 (inactive) | 0.00659 (inactive) | 9.73% (inactive) | 22.4% (inactive) |
